What all share (details): mRNA level, 48 h; actives raise or lower the signal
Read-out in experiment [1]: Tumor necrosis factor receptor superfamily member 6 (Homo sapiens) (UniProt P25445)
The experiment in a line: LTEA_HepaRG_FAS: Life Technologies and Expression Analysis (LTEA) Assay for Fas cell surface death receptor (FAS) using HepaRG (AID 2283447). The gist of the method: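 Differentiated HepaRG cells in serum-free induction medium were exposed 48 h to 8 half-log concentrations up to 100 uM in 0.5% DMSO, in duplicate. FAS mRNA was measured by qRT-PCR normalised to ACTB, GAPDH and POLR2A; bidirectional fit versus DMSO.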

Read-out in experiment [2]: Fatty acid synthase (Homo sapiens) (UniProt P49327)
Put plainly: LTEA_HepaRG_FASN: Life Technologies and Expression Analysis (LTEA) Assay for Fatty Acid Synthase (FASN) using HepaRG (AID 2283448).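 As to AC50: differentiated human HepaRG liver cells in serum-free induction medium.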 Put shortly: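 Cells were plated, cultured 48 h, switched to serum-free induction medium, then dosed in duplicate (max 100 uM, half-log dilutions, 0.5% DMSO) for 48 h. RNA was then isolated and FASN quantified by qRT-PCR.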

Read-out in experiment [3]: Cyclin Dependent Kinase Inhibitor 1A (CDKN1A), CDKN1A (gene 1026)
The experiment in a line: LTEA_HepaRG_CDKN1A: Life Technologies and Expression Analysis (LTEA) Assay for Cyclin Dependent Kinase Inhibitor 1A (CDKN1A) using HepaRG (AID 2283450). The gist of the method:
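Expression quantified by Fluidigm qRT-PCR with ACTB, GAPDH and POLR2A normalization, fitted bidirectionally against 0.5% DMSO. Cells: HepaRG, plated 48 h then treated 48 h in serum-free induction medium, top concentration 100 uM with half-log dilutions.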

Read-out in experiment [4]: Cyclin D1 (CCND1), CCND1 (gene 595)
Put plainly: LTEA_HepaRG_CCND1: Life Technologies and Expression Analysis (LTEA) Assay for Cyclin D1 (CCND1) using HepaRG (AID 2283451).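 As to AC50: differentiated human HepaRG liver cells in serum-free induction medium; TaqMan qRT-PCR transcript level normalised to ACTB GAPDH and POLR2A housekeeping genes.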 Put shortly:
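Expression of CCND1 was quantified by qRT-PCR on Fluidigm arrays using ACTB, GAPDH and POLR2A as reference genes. HepaRG cultures, plated 48 h beforehand, were dosed for 48 h at up to 100 uM (half-log, 8 points) in 0.5% DMSO.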

Read-out in experiment [5]: catalase (CAT), CAT (gene 847)
Put plainly: LTEA_HepaRG_CAT: Life Technologies and Expression Analysis (LTEA) Assay for catalase (CAT) using HepaRG (AID 2283452). Put shortly: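 HepaRG cells in serum-free induction medium, 0.5% DMSO vehicle, exposed 48 h in duplicate over 8 half-log concentrations from 100 uM. CAT mRNA measured by qRT-PCR, normalized to ACTB, GAPDH, POLR2A; bidirectional fit versus DMSO.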

Read-out in experiment [6]: flavin-containing dimethylaniline monooxygenases 3 (FMO3), FMO3 (gene 2328)
Put plainly: LTEA_HepaRG_FMO3: Life Technologies and Expression Analysis (LTEA) Assay for flavin-containing dimethylaniline monooxygenases 3 (FMO3) using HepaRG (AID 2283453).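 As to AC50: differentiated human HepaRG liver cells in serum-free induction medium.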 The gist of the method: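 FMO3 transcript quantified by TaqMan qRT-PCR against three housekeeping genes after 48 h chemical exposure of HepaRG cells. Eight-point half-log series, top 100 uM, 0.5% DMSO vehicle; phenobarbital 1mM induction control; up- or down-regulation fitted.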

Read-out in experiment [7]: Cytochrome P450 (CYP1A1), CYP1A1 (gene 1543)
The experiment in a line: LTEA_HepaRG_CYP1A1: Life Technologies and Expression Analysis (LTEA) Assay for Cytochrome P450 (CYP1A1) using HepaRG (AID 2283454). Put shortly: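 CYP1A1 transcript levels measured by Fluidigm qRT-PCR against three housekeeping genes, 48 h after chemical dosing of human HepaRG cells (highest concentration 100 uM, half-log steps, 0.5% DMSO vehicle). Gain or loss of signal fitted relative to DMSO.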

Read-out in experiment [8]: Forkhead box O1 (FOXO1), FOXO1 (gene 2308)
Put plainly: LTEA_HepaRG_FOXO1: Life Technologies and Expression Analysis (LTEA) Assay for Forkhead box O1 (FOXO1) using HepaRG (AID 2283456). The gist of the method:
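HepaRG, 48 h exposure, 8-pt half-log series from 100 uM in 0.5% DMSO, duplicates; Fluidigm qRT-PCR mRNA, housekeeping-normalised; bidirectional fit vs DMSO baseline.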

Read-out in experiment [9]: growth arrest and DNA damage 45 (GADD45A), GADD45A (gene 1647)
The experiment in a line: LTEA_HepaRG_GADD45A: Life Technologies and Expression Analysis (LTEA) Assay for growth arrest and DNA damage 45 (GADD45A) using HepaRG (AID 2283458). Put shortly: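 Transcript induction or loss, quantified by TaqMan qRT-PCR against three housekeeping genes, is the read-out. HepaRG cells received chemicals for 48 h across eight half-log concentrations from 100 uM in 0.5% DMSO; gain and loss fitted relative to DMSO.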

Read-out in experiment [10]: Forkhead box O3 (FOXO3), FOXO3 (gene 2309)
Put plainly: LTEA_HepaRG_FOXO3: Life Technologies and Expression Analysis (LTEA) Assay for Forkhead box O3 (FOXO3) using HepaRG (AID 2283459). The gist of the method:
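qRT-PCR readout of FOXO3 transcript, normalized to three housekeeping genes (ACTB, GAPDH, POLR2A); gain or loss fitted against 0.5% DMSO vehicle. HepaRG cells, 48 h chemical exposure, 8-point half-log series, top 100 uM.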

Read-out in experiment [11]: ABC Transporter (ABCB1), ABCB1 (gene 5243)
The experiment in a line: LTEA_HepaRG_ABCB1: Life Technologies and Expression Analysis (LTEA) Assay for ABC Transporter (ABCB1) using HepaRG (AID 2283460). Put shortly:
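HepaRG, 48 h exposure, 8-pt half-log series from 100 uM, 0.5% DMSO vehicle, duplicates. Readout: ABCB1 transcript by Fluidigm TaqMan qRT-PCR, housekeeping-normalized; bidirectional curve fit vs DMSO baseline.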

Read-out in experiment [12]: growth arrest and DNA damage 45 (GADD45B), GADD45B (gene 4616)
Put plainly: LTEA_HepaRG_GADD45B: Life Technologies and Expression Analysis (LTEA) Assay for growth arrest and DNA damage 45 (GADD45B) using HepaRG (AID 2283461). The gist of the method: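 Transcript level quantified by Fluidigm TaqMan qRT-PCR with three housekeeping genes for normalization, analyzed for up- or down-regulation against 0.5% DMSO. HepaRG cultures dosed 48 h at eight half-log concentrations up to 100 uM, duplicates.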

Read-out in experiment [13]: ABC Transporter (ABCC3), ABCC3 (gene 8714)
The experiment in a line: LTEA_HepaRG_ABCC3: Life Technologies and Expression Analysis (LTEA) Assay for ABC Transporter (ABCC3) using HepaRG (AID 2283462). The gist of the method:
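Transcript level by TaqMan qRT-PCR, normalised to three housekeeping genes, fitted in both directions relative to vehicle. Chemicals tested in duplicate at eight half-log concentrations up to 100 uM for 48 h on HepaRG cells (0.5% DMSO).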

Read-out in experiment [14]: ABC Transporter (ABCB11), ABCB11 (gene 8647)
Put plainly: LTEA_HepaRG_ABCB11: Life Technologies and Expression Analysis (LTEA) Assay for ABC Transporter (ABCB11) using HepaRG (AID 2283463). Put shortly: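 HepaRG, 48 h exposure, 8-pt half-log CRC top 100 uM, 0.5% DMSO vehicle, duplicates. Readout: TaqMan qRT-PCR of ABCB11 mRNA, housekeeping-normalized (ACTB/GAPDH/POLR2A). Bidirectional fit vs DMSO baseline.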

Read-out in experiment [15]: Broad substrate specificity ATP-binding cassette transporter ABCG2 (Homo sapiens) (UniProt Q9UNQ0)
The experiment in a line: LTEA_HepaRG_ABCG2: Life Technologies and Expression Analysis (LTEA) Assay for ABC Transporter (ABCG2) using HepaRG (AID 2283465). The gist of the method: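 HepaRG, 48 h exposure, 8-pt half-log series from 100 uM, 0.5% DMSO vehicle, duplicates. Readout: ABCG2 transcript by qRT-PCR (Fluidigm array), housekeeping-normalized; bidirectional curve fit relative to DMSO baseline.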

Read-out in experiment [16]: ABC Transporter (ABCC2), ABCC2 (gene 1244)
Put plainly: LTEA_HepaRG_ABCC2: Life Technologies and Expression Analysis (LTEA) Assay for ABC Transporter (ABCC2) using HepaRG (AID 2283464). Put shortly: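 Endpoint is ABCC2 transcript level from qRT-PCR, normalized to three housekeeping genes and fitted bidirectionally relative to DMSO. Human HepaRG cells received test chemical for 48 h at up to 100 uM (8 points, half-log steps, 0.5% DMSO), duplicate wells.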

Read-out in experiment [17]: Cyclin D2 (CCND2), CCND2 (gene 894)
The experiment in a line: LTEA_HepaRG_CCND2: Life Technologies and Expression Analysis (LTEA) Assay for Cyclin D2 (CCND2) using HepaRG (AID 2283449).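 Also: CCND2 transcript measured by TaqMan qRT-PCR and normalised to three housekeeping genes.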 The gist of the method:
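HepaRG, 48 h dosing, 8-pt half-log curve from 100 uM, 0.5% DMSO; duplicate wells. Readout: CCND2 transcript by microfluidic qRT-PCR, housekeeping-normalised; bidirectional fit vs DMSO baseline.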

Read-out in experiment [18]: CFLAR gene, CFLAR (gene 8837)
The experiment in a line: LTEA_HepaRG_CFLAR: Life Technologies and Expression Analysis (LTEA) Assay for CFLAR gene using HepaRG (AID 2283455). The gist of the method:
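qRT-PCR read-out (Fluidigm/TaqMan) of CFLAR mRNA, normalized to three housekeeping genes, in differentiated human HepaRG cells after 48 h chemical exposure; 8-point half-log series from 100 uM in 0.5% DMSO; bidirectional curve fitting versus DMSO.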

Molecules are shown by their SMILES. Calls of active or inactive are those of the source. The calls were made as follows: active = hit-call score of the fitted dose curve at least 0.9, where 1 is the maximum; inactive = score below 0.9.

Broad substrate specificity ATP-binding cassette transporter ABCG2 (Homo sapiens), sequence (Q9UNQ0 whole entry, looked up): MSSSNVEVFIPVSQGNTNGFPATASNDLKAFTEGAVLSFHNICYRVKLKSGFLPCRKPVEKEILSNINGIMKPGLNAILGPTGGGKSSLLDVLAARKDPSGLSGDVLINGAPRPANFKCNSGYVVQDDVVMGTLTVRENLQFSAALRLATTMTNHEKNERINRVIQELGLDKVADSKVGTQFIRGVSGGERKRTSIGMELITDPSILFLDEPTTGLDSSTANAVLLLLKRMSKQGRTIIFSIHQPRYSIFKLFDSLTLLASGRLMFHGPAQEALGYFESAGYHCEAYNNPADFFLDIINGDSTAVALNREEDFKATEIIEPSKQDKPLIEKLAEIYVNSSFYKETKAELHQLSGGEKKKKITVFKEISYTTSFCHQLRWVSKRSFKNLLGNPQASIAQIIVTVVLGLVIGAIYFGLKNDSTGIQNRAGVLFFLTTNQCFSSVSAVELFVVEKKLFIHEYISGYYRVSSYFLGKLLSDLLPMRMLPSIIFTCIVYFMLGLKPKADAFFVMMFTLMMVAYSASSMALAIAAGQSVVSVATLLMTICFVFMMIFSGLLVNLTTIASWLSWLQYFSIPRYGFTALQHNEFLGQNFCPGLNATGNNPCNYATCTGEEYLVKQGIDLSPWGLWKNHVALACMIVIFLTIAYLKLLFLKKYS
Fatty acid synthase (Homo sapiens), sequence (P49327 whole entry, looked up): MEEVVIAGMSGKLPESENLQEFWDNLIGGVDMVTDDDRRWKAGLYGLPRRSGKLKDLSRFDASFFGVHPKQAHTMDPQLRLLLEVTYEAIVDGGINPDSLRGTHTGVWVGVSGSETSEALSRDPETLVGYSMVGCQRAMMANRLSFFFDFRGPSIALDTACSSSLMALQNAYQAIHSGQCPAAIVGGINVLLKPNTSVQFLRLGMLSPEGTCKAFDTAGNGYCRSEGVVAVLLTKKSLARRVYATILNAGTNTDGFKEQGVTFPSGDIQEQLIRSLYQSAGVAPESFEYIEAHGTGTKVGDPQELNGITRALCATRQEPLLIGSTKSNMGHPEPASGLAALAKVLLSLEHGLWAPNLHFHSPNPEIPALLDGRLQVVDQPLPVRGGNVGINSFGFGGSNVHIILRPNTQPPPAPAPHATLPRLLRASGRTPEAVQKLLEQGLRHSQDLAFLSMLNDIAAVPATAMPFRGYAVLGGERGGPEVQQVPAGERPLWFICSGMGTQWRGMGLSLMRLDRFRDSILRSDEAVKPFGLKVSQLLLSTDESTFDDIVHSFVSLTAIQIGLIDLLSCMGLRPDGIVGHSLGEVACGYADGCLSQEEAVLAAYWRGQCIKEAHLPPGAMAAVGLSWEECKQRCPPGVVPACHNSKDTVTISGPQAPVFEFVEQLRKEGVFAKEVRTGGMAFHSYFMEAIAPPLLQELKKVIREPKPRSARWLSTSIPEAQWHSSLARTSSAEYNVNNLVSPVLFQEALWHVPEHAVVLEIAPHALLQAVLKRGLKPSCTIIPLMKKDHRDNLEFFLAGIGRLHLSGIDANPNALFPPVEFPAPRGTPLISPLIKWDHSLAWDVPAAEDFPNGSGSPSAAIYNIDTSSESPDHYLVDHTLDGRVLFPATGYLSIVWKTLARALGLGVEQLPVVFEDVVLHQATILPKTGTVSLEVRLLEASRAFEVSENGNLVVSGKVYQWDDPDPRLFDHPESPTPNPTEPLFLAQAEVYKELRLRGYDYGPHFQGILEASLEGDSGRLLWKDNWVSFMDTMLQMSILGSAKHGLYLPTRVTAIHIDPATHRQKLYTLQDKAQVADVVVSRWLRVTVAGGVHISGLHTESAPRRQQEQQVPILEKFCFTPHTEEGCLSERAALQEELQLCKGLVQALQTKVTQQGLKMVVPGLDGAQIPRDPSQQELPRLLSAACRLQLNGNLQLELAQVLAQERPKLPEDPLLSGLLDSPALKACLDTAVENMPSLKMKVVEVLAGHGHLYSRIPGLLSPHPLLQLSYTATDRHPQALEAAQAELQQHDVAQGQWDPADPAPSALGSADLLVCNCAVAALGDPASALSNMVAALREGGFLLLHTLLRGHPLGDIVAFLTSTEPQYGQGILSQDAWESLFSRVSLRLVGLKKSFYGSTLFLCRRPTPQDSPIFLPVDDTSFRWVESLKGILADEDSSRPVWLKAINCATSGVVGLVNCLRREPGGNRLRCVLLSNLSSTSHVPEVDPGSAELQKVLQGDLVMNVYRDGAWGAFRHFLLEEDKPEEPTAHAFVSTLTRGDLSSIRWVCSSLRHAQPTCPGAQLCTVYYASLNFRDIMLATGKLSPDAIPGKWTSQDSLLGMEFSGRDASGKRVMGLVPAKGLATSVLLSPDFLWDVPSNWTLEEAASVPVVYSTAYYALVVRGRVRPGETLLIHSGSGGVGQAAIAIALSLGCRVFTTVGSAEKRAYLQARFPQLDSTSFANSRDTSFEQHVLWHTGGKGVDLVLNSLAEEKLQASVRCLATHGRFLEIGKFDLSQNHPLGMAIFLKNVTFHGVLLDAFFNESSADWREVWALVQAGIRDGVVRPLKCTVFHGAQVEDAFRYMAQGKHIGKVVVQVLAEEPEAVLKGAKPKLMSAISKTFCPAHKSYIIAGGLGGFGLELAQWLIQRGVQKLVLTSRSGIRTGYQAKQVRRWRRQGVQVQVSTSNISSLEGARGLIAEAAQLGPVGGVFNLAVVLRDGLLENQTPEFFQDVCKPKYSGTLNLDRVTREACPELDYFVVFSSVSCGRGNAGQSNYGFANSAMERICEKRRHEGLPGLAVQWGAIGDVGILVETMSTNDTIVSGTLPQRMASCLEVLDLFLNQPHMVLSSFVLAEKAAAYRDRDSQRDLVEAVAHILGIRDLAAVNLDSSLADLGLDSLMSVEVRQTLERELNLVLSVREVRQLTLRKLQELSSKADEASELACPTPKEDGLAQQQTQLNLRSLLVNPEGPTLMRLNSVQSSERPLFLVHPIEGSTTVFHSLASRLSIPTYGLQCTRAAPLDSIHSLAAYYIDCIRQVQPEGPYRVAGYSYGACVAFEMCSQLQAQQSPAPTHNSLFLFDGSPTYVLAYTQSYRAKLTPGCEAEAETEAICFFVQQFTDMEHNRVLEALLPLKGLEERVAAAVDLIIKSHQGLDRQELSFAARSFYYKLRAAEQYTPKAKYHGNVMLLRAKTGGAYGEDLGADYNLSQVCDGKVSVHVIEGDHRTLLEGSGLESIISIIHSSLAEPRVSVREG

For `CCCCCCCCCCCCc1ccccc1`, the outcome in experiment [1], in [2], in [3], in experiment [4], in [5] and in [6] was inactive. For the same compound, the compound was called inactive in experiment [8], in experiment [9], in [10], in experiment [11], in experiment [12] and in [13]. Moreover, the call in experiment [14] and in experiment [15] was inactive. In addition, the concentration at half-maximal activity (AC50) – broadly, the concentration at which the activity in the assay is half-maximal – in experiment [7] is 73.7 µM (active).
`O=C(O)CC(O)C(=O)O` (centres undefined): the compound was called inactive in experiment [2], in [3], in [4], in experiment [5], in experiment [6] and in experiment [8]. In addition, the compound was called inactive in [9], in experiment [10], in [11], in [12], in experiment [13] and in [14]. Moreover, the call in [16] and in experiment [15] was inactive. Moreover, in experiment [7], the AC50 is 77.9 µM (active).
With `CCOCCOCCOCCO`, the compound was called inactive in experiment [2], in experiment [3], in experiment [4], in experiment [5], in [6] and in experiment [7]. For the same compound, the compound was called inactive in [8], in experiment [9], in experiment [10], in experiment [11], in experiment [12] and in [13]. In addition, the compound was classed as inactive in experiment [14], in experiment [16] and in experiment [15].
Take `CCCN(C1CCN(C(=O)C2CCNCC2)CC1)[C@@H]1CCc2ccc(OC)cc2C1`: the AC50 is 80.6 µM (active) in experiment [2]; 50 µM (active) in [4]; 50.1 µM (active) in [5]; 57.5 µM (active) in [6]; 50 µM (active) in experiment [8]; 27.6 µM (active) in experiment [10]. The AC50 in experiment [11] was 15.2 µM (active); in experiment [13] it was 42.9 µM (active); in experiment [14], 70 µM (active); in [15], 35.5 µM (active). Besides, the result in experiment [17], in [3], in [7], in experiment [9] and in [12] was inactive.
Turning to `O=C(O)CCN(C1(C(=O)NO)CCCC1)S(=O)(=O)c1ccc(Oc2ccc(F)cc2)cc1`, the outcome in [2], in experiment [17], in experiment [3], in experiment [4], in experiment [5] and in [6] was inactive. The outcome in experiment [8], in experiment [9], in experiment [10], in [11], in experiment [12] and in [13] was inactive. Moreover, the compound was called inactive in experiment [14], in experiment [16] and in experiment [15]. The AC50 in experiment [7] was 67.5 µM (active).
Turning to `O=C(NS(=O)(=O)/C=C/c1ccccc1)c1ccc(F)cc1Cl`, the compound was called inactive in experiment [2], in experiment [17], in [3], in experiment [4], in experiment [5] and in experiment [6]. Also, the compound was called inactive in experiment [18], in experiment [8], in experiment [9], in experiment [10], in experiment [12] and in experiment [13]. In experiment [15], the compound was classed as inactive. For the same compound, the results for the AC50 in experiment [7], in [11] and in experiment [14] were 50 µM (active), 10.8 µM (active) and 50 µM (active), respectively.
For the compound `CC(C)CCO`, the call in experiment [2], in [17], in experiment [3], in experiment [4], in experiment [5] and in experiment [6] was inactive. Further, the outcome in experiment [7], in experiment [18], in [8], in [9], in [10] and in experiment [11] was inactive. The result in experiment [12], in experiment [13], in experiment [14], in experiment [16] and in experiment [15] was inactive.

These data come from PubChem BioAssay (EPA / NIEHS).
